Source: PubChem BioAssay (EPA / NIEHS)
Calls of active or inactive are those of the source. How the source made its calls: active means hit-call score of the fitted dose curve at least 0.9, where 1 is the maximum; inactive means score below 0.9.

Experiment: CCTE_Simmons_MITO_basal_resp_rate: CCTE's HepG2 Seahorse XF Respirometric Screening Assay at Basal Respiratory State, Simmons Lab (AID 2284001)
Details: actives raise or lower the signal
In short: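 Readout is oxygen consumption rate after test compound injection, measured by Seahorse XF in HepG2 cells. Seven concentrations from 125 nM up to 100 uM final are tested, and activity in either direction is fitted against DMSO.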

| Structure (SMILES) | AC50 | outcome |
| --- | --- | --- |
| O=c1[nH]c2ccc(S(=O)CCN3CCC(Cc4ccc(F)cc4)CC3)cc2o1 (stereo not given) | 49.7 µM (active) | – |
| COc1cccc(-c2ccc(/C=C\CN3CCCCCC3)cc2Cl)c1 | – | inactive |
| COc1ccc2sc(C(=O)Nc3nnn[nH]3)c(OC(C)C)c2c1 | – | inactive |
| COc1ccc(/C=C/S(=O)(=O)NC(=O)c2ccc(C)cc2Cl)cc1 | 24.6 µM (active) | – |
| CCOC(=O)COc1ccc2c(c1)CC(NCC(O)c1cccc(Cl)c1)CC2 (stereo not given) | 32.9 µM (active) | – |
| CC(C)=CCCC(C)=CC=O | – | inactive |
| Cc1c(-c2cccnc2)c2ccccc2n1CCCCC(=O)O | 26.7 µM (active) | – |
| CCn1nc(Cc2ccccc2)cc1C1CCN(C[C@H]2C[C@H](N(C)[C@@H](C(=O)O)C(C)C)C[C@@H]2c2cccc(F)c2)CC1 | 27.8 µM (active) | – |
| CC(C)=CCC/C(C)=C/CO | 45.7 µM (active) | – |

Experiment: CCTE_Simmons_MITO_inhib_resp_rate: CCTE's HepG2 Seahorse XF Respirometric Screening Assay at Inhibited Respiratory State [full ETC block], Simmons Lab (AID 2284006)
Details: actives raise or lower the signal
In short: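 OCR read-out in the inhibited phase following rotenone/antimycin A, after compound and FCCP injections, in HepG2 cells. Seven concentrations (125 nM to 100 uM final), three biological replicates, 6-min cycles over 72 min; DMSO baseline.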

| Structure (SMILES) | outcome |
| --- | --- |
| O=c1[nH]c2ccc(S(=O)CCN3CCC(Cc4ccc(F)cc4)CC3)cc2o1 (stereo not given) | inactive |
| COc1cccc(-c2ccc(/C=C\CN3CCCCCC3)cc2Cl)c1 | inactive |
| COc1ccc2sc(C(=O)Nc3nnn[nH]3)c(OC(C)C)c2c1 | inactive |
| COc1ccc(/C=C/S(=O)(=O)NC(=O)c2ccc(C)cc2Cl)cc1 | inactive |
| CCOC(=O)COc1ccc2c(c1)CC(NCC(O)c1cccc(Cl)c1)CC2 (stereo not given) | inactive |
| CC(C)=CCCC(C)=CC=O | inactive |
| Cc1c(-c2cccnc2)c2ccccc2n1CCCCC(=O)O | inactive |
| CCn1nc(Cc2ccccc2)cc1C1CCN(C[C@H]2C[C@H](N(C)[C@@H](C(=O)O)C(C)C)C[C@@H]2c2cccc(F)c2)CC1 | inactive |
| CC(C)=CCC/C(C)=C/CO | inactive |

Experiment: CCTE_Shafer_MEA_acute_spike_number: CCTE's Neural Acute Assay for Total Number of Spikes, Shafer Lab (AID 2284008);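 on AC50: curve fitted for decrease in spike count so AC50 reflects inhibitors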
Details: not given
In short: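 Total spike count from 40 min recordings before and during compound exposure (0.03-40 uM), given as per-well percent change. Cortical cultures from rat, DIV 13 or 15, 37 C; adaptive detection threshold 8x rms noise.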

| Structure (SMILES) | outcome | AC50 |
| --- | --- | --- |
| CC[C@H]1OC(=O)[C@H](C)[C@@H](O[C@H]2C[C@@](C)(OC)[C@@H](O)[C@H](C)O2)[C@H](C)[C@@H](O[C@@H]2O[C@H](C)C[C@H](N(C)C)[C@H]2O)[C@](C)(O)C[C@@H](C)C(=O)[C@H](C)[C@@H](O)[C@]1(C)O | inactive | – |
| Cn1c(=O)c2c(ncn2C)n(C)c1=O | inactive | – |
| CC[C@H]1CC[C@H](NCc2cc3c(cc2OC)[C@H]2C[C@H]2C(=O)N3C)[C@H](c2ccccc2)N1 | – | 3.07 µM (active) |
| COc1cccc(-c2ccc(/C=C\CN3CCCCCC3)cc2Cl)c1 | – | 3.65 µM (active) |
| COc1ccc2sc(C(=O)Nc3nnn[nH]3)c(OC(C)C)c2c1 | inactive | – |
| O=C(O)CCN(C1(C(=O)NO)CCCC1)S(=O)(=O)c1ccc(Oc2ccc(F)cc2)cc1 | inactive | – |
| CCCCCCCCCCCCc1ccccc1 | inactive | – |
| CC(C)=CCCC(C)=CC=O | inactive | – |
| CCCCC(CC)COC(=O)CCCCCCCCC(=O)OCC(CC)CCCC (stereo not given) | inactive | – |
| On1ccccc1=S | inactive | – |
| Cn1cnc([N+](=O)[O-])c1Sc1ncnc2nc[nH]c12 | inactive | – |
| O=P(OC(CCl)CCl)(OC(CCl)CCl)OC(CCl)CCl | inactive | – |
